Measurements as given in the supplement of paper PMC6555819.

Assays:
Test in all cases: PBM binding z-score (relative to random genomic background probes); higher = stronger binding; sequences stand for … in GC…GCGATTGACAGCGTAGAATGAAGG
[1] = tested on: RARb homodimer (NR concentration 270 nM)
In short: (§1)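 Each nuclear receptor dimer, without ligand, was incubated for 1 h on custom Agilent 4×180K protein-binding microarrays. Binding was detected with antibodies against each partner (one per run), and scanned fluorescence was regression-normalized. The binding z-scores are referenced to random human genomic background probes.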

[2] = tested on: RARg:RXRa (NR concentration 270 nM, RXRa partner concentration 90 nM)
In short: as §1

[3] = tested on: RARg homodimer (NR concentration 270 nM)
In short: as §1

[4] = tested on: RXRa DBDmut IVT, anti-RXR (DBD mutation: RXRa K156A/R161A, NR concentration 90 nM)
In short: as §1

[5] = tested on: THRa:RXRa (NR concentration 90 nM, RXRa partner concentration 90 nM)
In short: as §1

[6] = tested on: THRa homodimer (NR concentration 90 nM)
In short: as §1

[7] = tested on: VDR:RXRa (NR concentration 270 nM, RXRa partner concentration 90 nM)
In short: as §1

[8] = tested on: VDR homodimer (NR concentration 270 nM)
In short: as §1

Sequence | PBM binding z-score [1] | PBM binding z-score [2] | PBM binding z-score [3] | PBM binding z-score [4] | PBM binding z-score [5] | PBM binding z-score [6] | PBM binding z-score [7] | PBM binding z-score [8]
ACTAGTTGGTCACCTGAGGTCACACACAATTCGG | 4.6 | 4.66 | 4.96 | 1.53 | 5.34 | 5.66 | 5.23 | 5.13
CCGACTGGGTCAAAGGTTACCATACTCAGTACGA | 3.42 | 5.88 | 4.13 | 1.23 | 3.62 | 0.418 | 4.41 | 0.82
GCTAGTTTGTCAGTAAAAGGTCACACACCGGTCG | 5.18 | 5.07 | 4.23 | 1.18 | 3.6 | 1.61 | – | 2.4
TCTTGTAGGTCAAAGGTTAAGAAAGCCGAAGCCT | 3.84 | 7.23 | 5.61 | 1.98 | 3.76 | 0.452 | 4.54 | 0.881
CAAACTAGGTCACAGAGGACAAAGTCCGTGCGTA | 3.93 | 4.96 | 6.01 | 2.36 | 3.89 | 1.94 | – | 3.57
ATCGAAAGGTCGCAGGTGAGTATACCCACCCGAA | 3.04 | 4.73 | 4.6 | 0.648 | 2.57 | 0.171 | – | 0.597
CTTAGTTGGTCAAGGTCACACACGCTATAGGTAC | 4.53 | 4.9 | 5.2 | 2.05 | 4.43 | 4.65 | – | 3.96
CCTTACGGGTCACTCCATGTTATAGCATCGGAGT | 2.87 | 4.1 | 3.99 | 1.59 | 2.84 | -0.286 | 3.02 | 1.46
CAAACTAGGTCACAGAGGTCAAAGTTCGTGCGTA | 5.64 | 7.52 | 7.81 | 3.36 | 4.93 | 3.18 | 8.36 | 7.28
CCTACTGGGGCACGAAAGGTCATTGATTCAGTGA | 4.81 | 4.75 | 4.85 | 0.748 | 4.03 | 0.632 | – | 2.34
TGAATGAGGTTAAAGGTCAGGGAACGTGGCGTCG | 4.57 | 7.13 | 5.51 | 1.87 | 4.33 | 1.94 | – | 2.81
CAAACTAGGTCACGAAAGGGCAAAGTCGAATGAC | 4.43 | 5.81 | 6.33 | 1.77 | 4.54 | 1.42 | – | 1.35
TCATATAGGTAAAAGGTCAAAGTCGGTGTGGTAA | 4.74 | 6.62 | 5.95 | 2.5 | 3.85 | 1.47 | – | 3.09
ACTAGCAGGTCAAGGGTCACTCAAGATTAGTCCG | 4.9 | 6.89 | 6.42 | 2.13 | 4.04 | 1.42 | – | 2.56
AGTCAAAATTCACTAGGTAACGTAAGATTCAGCT | 0.0175 | 0.434 | 0.425 | 0.24 | 0.806 | 0.608 | – | 0.272
ATATGTAGGTTAGCGTCATTCAGAAAGTAGGGAA | 0.285 | 0.435 | 0.62 | -0.0875 | 0.15 | -0.253 | – | 0.0488

Sequence | PBM binding z-score [1] | PBM binding z-score [2] | PBM binding z-score [3] | PBM binding z-score [4] | PBM binding z-score [5] | PBM binding z-score [6] | PBM binding z-score [7] | PBM binding z-score [8]
CGTCAAAGTTCAAGCTAACGTAACAGAAAGCAGC | 3.86 | 5.65 | 6.4 | 4.63 | 1.86 | -0.403 | – | 3.69
ATCGAAAAGTCGAAGGTGAGTATACCCACCCGAA | -0.251 | 0.436 | 0.586 | -0.665 | 0.0744 | -0.357 | – | -0.0912
CGAACTAGGTCACCAGAACAGTGAAGAGGTTGGA | 3.14 | 4.44 | 5.22 | 1.11 | 2.87 | 0.853 | – | 0.565
TTACCAAGGTGAAAGGTCATTGATGCACGCCTTG | 4.75 | 6.91 | 5.06 | 1.85 | 4.42 | 1.64 | – | 3.32
CGTCAAAGTTCAAGGCAACGTAACAGAAAGCAGC | 3.41 | 5.02 | 6.02 | 3.97 | 1.72 | -0.246 | – | 2.61
CCGACTGGGGCAAAGGTCACCATACTCAGTACGA | 4.81 | 7 | 6.32 | 0.548 | 3.62 | 1.04 | – | 1.55
GATACAGGGTCAATGCCAGAGTACGCGTATTGAT | 3.11 | 4.62 | 4.35 | 2.89 | 2.87 | 0.742 | – | 2.31
GCTGCTAGGTTAACTGATGGTCAGCTAAAGCTCG | 0.815 | 1.6 | 0.672 | 0.235 | 0.689 | -0.683 | – | -0.649
CGTCCAAGGTCAATGCTAGGCCAGTGAAAGCATT | 3.99 | 6.23 | 6.11 | 3.55 | 3.96 | 2.15 | – | 2.49
GATAGTTGGTCAGTAAAAGGTCACACACCGGTCG | 5.36 | 5.32 | 4.96 | 0.579 | 3.59 | 1.91 | – | 2.12
CAAACTAGGTCACAGAGGGCAAAGTCCGTGCGTA | 4.14 | 5.05 | 5.61 | 2.45 | 3.87 | 1.55 | – | 4.18
ATCGAAAGGTCGAAGGTCAGTATACCCACCCGAA | 4.11 | 6.01 | 5.42 | 1.78 | 3.31 | 0.706 | – | 1.51
TAGCCTAGGTCATAGGGCCAGTATAGTACGCATC | 2.98 | 3.86 | 3.89 | 0.967 | 2.75 | 0.823 | – | 0.453
CAAACTAGGTCACCGGAAGGTCAAAGTTCGCATG | 5.7 | 8.56 | 7.83 | 2.41 | 4.59 | 3 | – | 4.52
ATCGAAAGGTCGAGTTGAGTATAGAGAAAGGGAA | 2.39 | 4.11 | 4.31 | 1.89 | 2.23 | -0.17 | – | 1
